From PubChem BioAssay
The entries come from a sample that favours hits as a whole.
Pf apPOL inh = Pf-apPOL DNA polymerase inhibition | Recombinant Pf-apPOL, molecular beacon fluorescence, 1.5 h | hit rate 0.25% among 210,000 | inhibition, % at 10 µM | AID 1794808
mHTT-CaM PPI inh = mHTT-calmodulin interaction abrogation. hit rate 3.6% among 190,000. AlphaScreen His-mHTT/GST-CaM binding, luminescence. AID 1671202. inhibition, % at 15 µM;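 further: 0% = both proteins with DMSO and 100% = one protein alone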
Target sequence (P42858 whole entry, looked up, stated change not applied): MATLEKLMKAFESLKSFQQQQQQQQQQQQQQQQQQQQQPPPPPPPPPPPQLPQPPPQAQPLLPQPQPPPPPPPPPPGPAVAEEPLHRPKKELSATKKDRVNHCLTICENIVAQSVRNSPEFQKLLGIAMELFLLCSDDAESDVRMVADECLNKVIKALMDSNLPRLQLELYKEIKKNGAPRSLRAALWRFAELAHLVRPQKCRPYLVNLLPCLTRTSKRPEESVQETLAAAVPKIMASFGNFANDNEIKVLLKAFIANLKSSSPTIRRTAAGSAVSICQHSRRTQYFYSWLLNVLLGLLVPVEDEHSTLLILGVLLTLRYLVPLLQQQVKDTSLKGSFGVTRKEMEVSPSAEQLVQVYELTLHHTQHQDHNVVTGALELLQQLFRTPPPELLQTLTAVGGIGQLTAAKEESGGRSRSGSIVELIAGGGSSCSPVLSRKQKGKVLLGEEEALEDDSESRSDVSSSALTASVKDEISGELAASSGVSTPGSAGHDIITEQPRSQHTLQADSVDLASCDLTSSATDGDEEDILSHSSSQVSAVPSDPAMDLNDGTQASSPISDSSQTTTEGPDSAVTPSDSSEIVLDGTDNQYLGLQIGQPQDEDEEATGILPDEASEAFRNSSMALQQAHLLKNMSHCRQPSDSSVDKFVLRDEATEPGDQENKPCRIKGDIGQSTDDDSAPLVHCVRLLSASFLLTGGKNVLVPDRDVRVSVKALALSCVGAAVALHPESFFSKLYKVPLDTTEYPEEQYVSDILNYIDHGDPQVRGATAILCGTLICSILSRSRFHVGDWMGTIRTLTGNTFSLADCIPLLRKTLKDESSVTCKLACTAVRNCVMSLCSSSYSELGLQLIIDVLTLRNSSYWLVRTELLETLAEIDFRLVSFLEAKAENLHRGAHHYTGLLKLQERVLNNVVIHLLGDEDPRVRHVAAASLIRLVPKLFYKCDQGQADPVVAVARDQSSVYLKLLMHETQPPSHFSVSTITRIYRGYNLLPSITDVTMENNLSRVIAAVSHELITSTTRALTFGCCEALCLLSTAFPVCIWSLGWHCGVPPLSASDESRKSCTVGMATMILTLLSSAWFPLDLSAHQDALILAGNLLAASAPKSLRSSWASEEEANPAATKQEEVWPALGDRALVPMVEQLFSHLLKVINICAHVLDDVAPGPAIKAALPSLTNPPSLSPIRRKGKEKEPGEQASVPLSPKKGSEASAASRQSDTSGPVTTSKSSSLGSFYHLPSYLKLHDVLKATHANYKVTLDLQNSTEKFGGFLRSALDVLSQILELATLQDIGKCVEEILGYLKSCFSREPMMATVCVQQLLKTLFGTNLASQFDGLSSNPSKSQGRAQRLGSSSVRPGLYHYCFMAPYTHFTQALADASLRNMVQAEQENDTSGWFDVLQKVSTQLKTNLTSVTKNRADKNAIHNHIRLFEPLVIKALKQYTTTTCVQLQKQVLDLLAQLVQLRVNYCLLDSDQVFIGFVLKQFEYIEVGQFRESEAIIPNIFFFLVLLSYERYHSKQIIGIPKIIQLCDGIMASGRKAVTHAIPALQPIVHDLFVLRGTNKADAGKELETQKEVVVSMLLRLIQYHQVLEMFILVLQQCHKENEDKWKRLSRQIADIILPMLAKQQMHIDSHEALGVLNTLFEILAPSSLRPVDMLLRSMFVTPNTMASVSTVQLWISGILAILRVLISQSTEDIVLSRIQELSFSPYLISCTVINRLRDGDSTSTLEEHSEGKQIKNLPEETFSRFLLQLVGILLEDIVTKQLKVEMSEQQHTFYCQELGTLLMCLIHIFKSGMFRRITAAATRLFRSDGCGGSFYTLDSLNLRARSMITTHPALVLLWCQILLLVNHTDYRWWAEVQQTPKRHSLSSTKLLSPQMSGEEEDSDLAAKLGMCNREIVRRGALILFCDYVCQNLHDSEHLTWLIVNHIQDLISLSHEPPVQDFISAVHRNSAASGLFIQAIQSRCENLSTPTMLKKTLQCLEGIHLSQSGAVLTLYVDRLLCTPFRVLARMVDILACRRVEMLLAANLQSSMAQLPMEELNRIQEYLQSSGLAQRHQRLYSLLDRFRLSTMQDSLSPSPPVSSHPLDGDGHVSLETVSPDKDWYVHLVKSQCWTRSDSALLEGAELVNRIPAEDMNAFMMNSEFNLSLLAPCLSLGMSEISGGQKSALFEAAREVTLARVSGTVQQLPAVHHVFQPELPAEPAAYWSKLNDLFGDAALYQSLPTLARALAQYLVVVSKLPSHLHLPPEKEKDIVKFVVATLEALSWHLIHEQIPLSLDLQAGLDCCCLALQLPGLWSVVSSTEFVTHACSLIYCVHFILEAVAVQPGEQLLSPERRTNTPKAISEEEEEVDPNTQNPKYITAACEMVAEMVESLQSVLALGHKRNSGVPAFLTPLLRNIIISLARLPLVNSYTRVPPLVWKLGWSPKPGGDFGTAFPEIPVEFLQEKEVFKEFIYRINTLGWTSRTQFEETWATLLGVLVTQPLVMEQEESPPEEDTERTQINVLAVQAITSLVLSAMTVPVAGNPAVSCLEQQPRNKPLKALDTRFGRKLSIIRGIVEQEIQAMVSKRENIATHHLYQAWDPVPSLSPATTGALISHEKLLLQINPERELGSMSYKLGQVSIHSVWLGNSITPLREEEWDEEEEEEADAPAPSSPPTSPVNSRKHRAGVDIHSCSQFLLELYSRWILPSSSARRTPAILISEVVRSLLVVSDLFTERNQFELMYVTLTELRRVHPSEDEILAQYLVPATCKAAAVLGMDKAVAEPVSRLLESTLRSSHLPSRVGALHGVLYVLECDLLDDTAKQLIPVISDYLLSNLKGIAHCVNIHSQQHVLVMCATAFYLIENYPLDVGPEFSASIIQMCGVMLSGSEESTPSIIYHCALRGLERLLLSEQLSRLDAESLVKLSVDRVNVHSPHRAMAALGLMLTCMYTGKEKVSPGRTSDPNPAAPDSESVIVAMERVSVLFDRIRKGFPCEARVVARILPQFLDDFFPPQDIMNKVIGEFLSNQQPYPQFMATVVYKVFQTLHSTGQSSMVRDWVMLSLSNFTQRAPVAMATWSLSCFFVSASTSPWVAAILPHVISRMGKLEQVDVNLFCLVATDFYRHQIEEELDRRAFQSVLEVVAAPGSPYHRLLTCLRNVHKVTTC
* hit, by the source's call; i = inactive; · = not tested or not shown. No stated cut-off is given here; in the data, active means inhibition above about 50%; inactive means the rest.

SMILES	Pf apPOL inh	mHTT-CaM PPI inh
O=C(CCCC(=O)Nc1cccnc1)Nc1cccnc1	-4	·
CCCC(=O)NC(c1ccc(OC)cc1)c1ccc2cccnc2c1O (configuration not stated)	-3	100*
COc1ccccc1N=c1oc2c(OC)cccc2cc1C(N)=O	21	27
CCN1C=C(Cc2ccc(F)cc2)C2=C(C1)C(c1ccc(F)cc1)C(C#N)=C(N)O2 (configuration not stated)	-14	85*
Cc1ccnc(NC(c2ccncc2)c2ccc3ccc(C)nc3c2O)c1 (configuration not stated)	-8	90*
Cc1ccc(C(=O)Nc2ccc(N3CCOCC3)cc2)cc1C	3	11
CN1C(=O)C(O)(CC(=O)c2ccc(F)cc2)c2ccccc21 (configuration not stated)	-3	-3
N#Cc1c(SCC(N)=O)sc2c(O)cc(=O)[nH]c12	·	5
N#Cc1c(-n2ncnc2-c2ccccn2)sc2c1CCCCC2	-10	19
Cc1cccc(N2C(=O)CSC2c2cc3c(cc2Br)OCO3)c1 (configuration not stated)	-1	-2
O=C(NC(Nc1ccc(I)cc1)C(Cl)(Cl)Cl)c1cccs1 (configuration not stated)	-3	84*
COCCn1cc2c3c(cccc31)CN(C(=O)NCc1ccccc1)CC2	-1	6
COc1cc(C(=O)O/N=C2\C=CC(=O)C=C2C)cc(OC)c1OC	0	i
Cc1cccn2c(=O)c3cc(C(=O)NC(C)c4ccccc4)c(=N)n(C4CCCCC4)c3nc12 (configuration not stated)	0	54*
O=[N+]([O-])c1cc2c(cc1C=Nc1ccc(O)cc1)OCO2	·	22
CCOc1ccc(NC(NC(=O)/C=C/c2ccccc2)C(Cl)(Cl)Cl)cc1 (configuration not stated)	1	36
CC(=O)c1ccc(-c2cccc([C@H]3[C@@H]4C=CCC[C@@]4(C)C(=O)N3Cc3ccccc3)c2)cc1	-2	85*
COc1cccc(-c2nc(-c3ccccn3)no2)c1	-2	2
COc1cc(NC(=O)N2CC3CCCN3c3ccccc32)cc(OC)c1 (configuration not stated)	4	50
CC(C)C1C(=O)N(Cc2cn(CCC3OCCCO3)nn2)CCS(=O)(=O)N1Cc1ccc(-c2cccc(N(C)C)c2)cc1 (configuration not stated)	-6	61*
COc1ccc(C=C2Oc3cc(OCC#N)cc(C)c3C2=O)c(OC)c1OC	-6	10
COc1cc(/C=C2/C(=O)N(c3ccc(C(=O)O)cc3)N=C2C)c([N+](=O)[O-])cc1OC	100*	6
COc1ccc(-c2csc(N)n2)cc1C	1	13
O=C1/C(=C/c2cccnc2)CC/C1=C\c1cccnc1	1	4
COc1ccc(-c2ccc(CN3C(CC(C)C)C(=O)N(Cc4cn(CCC5OCCO5)nn4)CCS3(=O)=O)cc2)cc1OC (configuration not stated)	-8	21
SMILES	Pf apPOL inh	mHTT-CaM PPI inh
Oc1ccc(-c2csc(-c3c[nH]c4ccccc34)n2)cc1O	8	99*
COc1ccc(CNc2ccc([N+](=O)[O-])cc2C)c(OC)c1C	-6	1
CN1C(=O)C2CCCCN2c2ccc(C(=O)N3CCN(c4ccccn4)CC3)cc21 (configuration not stated)	0	11
CCOC(=O)C1=C(C)c2ccccc2OC1(CC)C(=O)OCC (configuration not stated)	-4	-50
Cc1cccc(C(=O)Nc2c3c(nn2-c2ccccc2C)CSC3)c1	-5	58*
CCn1c(CCNC(=O)c2ccccc2)nc2c(C)cccc2c1=O	-6	24
CC(=O)N1CCN(c2ccc([N+](=O)[O-])cc2F)CC1	-1	4
Oc1ccc(-c2csc(Nc3ccccn3)n2)c(O)c1	2	96*
O=C1CN(C(=O)C2CCN(S(=O)(=O)c3ccc(F)cc3)CC2)c2ccccc2N1	-3	-12
CCCCCC(O)CC(=O)CCc1ccc(O)c(OC)c1 (configuration not stated)	-4	·
CC(C)N1CCC2(CC1)N=C(c1cc(Cl)ccc1O)CC(c1ccccc1O)N2 (configuration not stated)	5	32
CCC1(C)N=C(c2ccc3c(c2)OCO3)CC(c2ccccc2O)N1 (configuration not stated)	-5	83*
COc1ccccc1C(=O)N1CCCC(c2ccnc(Nc3ccccc3C)n2)C1 (configuration not stated)	-5	52*
O=C1CN(C(=O)C2CC2)C(c2ccccc2)c2cc(F)ccc2N1 (configuration not stated)	-6	-3
COc1ccc(C2=NN(S(C)(=O)=O)C(c3cc4ccc(OC)cc4nc3Cl)C2)cc1 (configuration not stated)	-2	19
O=C(Nc1nnc(C2CC2)s1)c1csc2ccccc12	-2	4
CCN1C(=O)CCC2(CN(C)C(=O)c3ccco3)CCCC12 (configuration not stated)	-1	-6
O=C1[C@H](Cc2ccccc2)NC/C=C\C[C@H](c2ccc(Cl)cc2)N1Cc1ccccc1	-1	82*
CC(=O)N1CCc2[nH]c3ccc(C(=O)N4CCN(Cc5ccc(C)cc5)CC4)cc3c2C1	-3	78*
Cc1cc(C)cc(NC(=O)Cn2c(C)c(C=O)c3ccccc32)c1	-2	6
CCCCOc1ccc(C(=O)Nc2ccc(NC(=O)CCC)cc2)cc1	99*	0
Cc1cccn2c(=O)c3cc(C(=O)NCc4ccccc4)c(=N)n(Cc4ccco4)c3nc12	12	38
Nc1ccc(Oc2ccc(N)c(N)c2)cc1	-10	88*
CCc1ccc2c(c1)C1(NN=C(c3ccccc3O)S1)C(=O)N2 (configuration not stated)	-2	100*
O=C(O)COc1ccccc1C1OC2CCCCC2C2=CCCCC21 (configuration not stated)	-6	50*
SMILES	Pf apPOL inh	mHTT-CaM PPI inh
COc1ccc(C(=O)OC(=Cc2nccn2C(=O)c2ccc(OC)cc2)c2ccc(OC)cc2)cc1	-2	·
CCC(C)NC(=O)c1cc(-c2ccc(Cl)cc2)[nH]c1C (configuration not stated)	-13	10
CCOc1ccc(N=C2C(=O)N(CN3CCCC(C)C3)c3ccccc32)cc1 (configuration not stated)	-1	10
Cc1ccc(S(=O)(=O)CC(=O)Nc2ccccc2Oc2ccccc2)cc1	-1	-14
COc1ccc(C(=O)N=c2sc3cccc(OC)c3n2C)c(OC)c1	-2	17
CC1CCN(c2ncc3c(n2)CCC(C(=O)NCCc2ccncc2)C3)CC1 (configuration not stated)	-5	0
O=C(c1ccc(N2CCNC(c3ccccc3)C2)nc1)N1CCCN(c2ncccn2)CC1 (configuration not stated)	-5	4
COc1ccc(-n2nc(C(=O)Nc3ccccc3F)c3ccccc3c2=O)c(OC)c1	-4	27
Cn1c(=O)c2c(nc(Cl)n2CC(=O)NCc2ccccc2)n(C)c1=O	-1	1
CC1(C)CC(=O)C2=C(C1)OC(N)=C(C#N)C2c1ccc(F)cc1 (configuration not stated)	-6	4
CC1C(=O)N(Cc2cn(CCC3OCCCO3)nn2)CCS(=O)(=O)N1Cc1ccc(-c2cccc(N(C)C)c2)cc1 (configuration not stated)	-2	40
CSc1nnc2c(n1)OC(C)(C)Nc1ccccc1-2	0	2
O=S(=O)(C1CC1)N1CCCC2(C1)Nc1ccccc1NC2=NCc1ccccc1 (configuration not stated)	-5	62*
COc1cc(S(=O)(=O)n2cnc3cc(C)c(C)cc32)c(C)cc1C	-55	18
